Data reported in PubChem BioAssay (NCI).
Compounds without any hit were thinned out: in the full panel of roughly 83,000, 20% have a hit.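 Cells were grown in 96-well plates and exposed to the test compound at a single concentration for 48 hours; results are reported as percent growth, with values below 10 considered active.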 Activity calls are given as the source filed them.

The compounds below were run on DU-145 prostate (assay: NCI-60 one-dose screen, 48 h (100 = growth as untreated, 0 = no growth, -100 = all killed)). Conditions: 10 µM unless noted.

**Q.** How did the growth turn out when `CN1CCN(c2nc(-c3csc(-c4cccs4)n3)cc3ccccc23)CC1` was run?
**A.** 55.8% (inactive)

**Q.** With `O=C(O[C@@H]1Cc2c(O)cc(O)cc2O[C@@H]1c1cc(O)c(O)c(O)c1)c1cc(O)c2c(c1)OCO2` as the compound, how does the growth read?
**A.** 99.7% (inactive)

**Q.** How did the growth turn out when `C/C(Cc1ccc(Cl)cc1)=C(/c1ccc(Cl)cc1)c1ccc(OCCN2CCCC2)cc1` was run?
**A.** 87% (inactive)

**Q.** How did the growth turn out when `Cc1cc(N(CCCNc2ccnc3cc(Cl)ccc23)Cc2ccco2)nc(N2CCOCC2)n1` was run?
**A.** 74.7% (inactive)

**Q.** Which growth does the source give for `Cc1ccccc1-c1nc(C(Cl)Cl)nc2cc(-c3ccccc3)nn12` here?
**A.** 57.8% (inactive)

**Q.** How did the growth turn out when `O=C1/C(=C\C(Cl)=C/c2ccc([N+](=O)[O-])cc2)SC(=S)N1CCc1ccc(O)cc1` was run?
**A.** 5.69% (active)

**Q.** With `Brc1ccc2c(c1)c(-c1nc(-c3c[nH]c4ncccc34)cs1)cn2CCCN1CCCCC1` as the compound, how does the growth read?
**A.** -44.4% (active)

**Q.** `Cn1c(/C(C#N)=C/c2ccc3ccccc3c2)cc2ccccc21` was tested. Which growth did it give?
**A.** 14.9% (inactive)

**Q.** How did the growth turn out when `CN(CSc1ccc(Cl)cc1)c1ccc(CSc2ccc(Cl)cc2)cc1` was run?
**A.** 87.8% (inactive)

**Q.** How did the growth turn out when `CCNCCCn1c2c(c3ccc([N+](=O)[O-])cc3c1=O)C(=O)c1cc(OC)cnc1-2` was run?
**A.** 2.6% (active)

**Q.** With `CC1(C)NC2=C(C(Nc3cccnc3)N1)C(c1ccc([N+](=O)[O-])cc1)C(C(=O)c1ccc(N=[N+]=[N-])cc1)O2` (configuration not stated) as the compound, how does the growth read?
**A.** 106% (inactive)

**Q.** `COc1ccc(C2C(C#N)=C(N)Oc3c2sc2c(F)cccc32)cc1` (configuration not stated) was tested. Which growth did it give?
**A.** 17.3% (inactive)

**Q.** `COc1cc(-c2cc3ncccc3c3[nH]c(=O)c4cccnc4c23)cc(OC)c1OC` was tested. Which growth did it give?
**A.** 14.1% (inactive)

**Q.** Which growth does the source give for `CCCCC/C(=C\c1ccccc1)C1OC(C)C(C)O1` (configuration not stated) here?
**A.** 103% (inactive)

**Q.** Which growth does the source give for `COc1ccc2c(c1)c(-c1nc(-c3c[nH]c4ncccc34)cs1)cn2CCNC(=O)OC(C)(C)C` here?
**A.** 89.3% (inactive)

**Q.** For `COc1cc(/C=C/c2cc(/C=C/c3ccc(O)c(OC)c3)n(-c3ccccc3)c(=O)n2)ccc1O`, which growth is on record?
**A.** 86.7% (inactive)

**Q.** For `CCN1CCN(C(=O)[C@]23CC[C@@H](C)[C@H](C)[C@H]2C2=CC[C@@H]4[C@@]5(C)C/C(=C/c6cccc(OC)c6OC)C(=O)C(C)(C)[C@@H]5CC[C@@]4(C)[C@]2(C)CC3)CC1`, which growth is on record?
**A.** 57.3% (inactive)

**Q.** `COc1cc2c(cc1-c1c(C)noc1C)ncc1nc(C3CCCCC3)n([C@@H](C)COC(F)F)c12` was tested. Which growth did it give?
**A.** 61% (inactive)

**Q.** With `CC(=O)OC[C@]12CC[C@@H](/C(C)=N/O)[C@@H]1[C@H]1CC[C@@H]3[C@@]4(C)CCCNC(C)(C)[C@@H]4CC[C@@]3(C)[C@]1(C)CC2` as the compound, how does the growth read?
**A.** 77.3% (inactive)

**Q.** With `Brc1cnc2[nH]cc(-c3nnc(-c4ccccc4)o3)c2c1` as the compound, how does the growth read?
**A.** 57.9% (inactive)

**Q.** With `COc1ccc2[nH]c(-c3ccc(Cl)cc3)cc(=O)c2c1` as the compound, how does the growth read?
**A.** 105% (inactive)

**Q.** How did the growth turn out when `CCN1CCN(C(=O)[C@]23CCC(C)(C)C[C@@H]2C2=CC[C@@H]4[C@@]5(C)C/C(=C/c6ccncc6)C(=O)C(C)(C)[C@@H]5CC[C@@]4(C)[C@]2(C)CC3)CC1` was run?
**A.** -16.9% (active)

**Q.** Which growth does the source give for `COc1ccc(/C=C(\C#N)c2cc3ccccc3n2S(C)(=O)=O)cc1` here?
**A.** 98.2% (inactive)

**Q.** How did the growth turn out when `Cc1ccc(S(=O)(=O)Nc2ccc(-c3cc(-c4cccc(F)c4)c(C#N)c(=O)[nH]3)cc2)cc1` was run?
**A.** 84% (inactive)

**Q.** How did the growth turn out when `N#CC1=C(N)Oc2c(c(N)nn2-c2ccccc2)C1c1ccc(Cl)cc1` (configuration not stated) was run?
**A.** 99.6% (inactive)

**Q.** With `C=C(C)[C@@H]1CC[C@]2(CN)CC[C@]3(C)[C@H](CC[C@@H]4[C@@]5(C)CCC(=O)NC(C)(C)[C@@H]5CC[C@]43C)[C@@H]12` as the compound, how does the growth read?
**A.** 75% (inactive)

**Q.** Which growth does the source give for `CC1(C)[C@@H](O)CC[C@]2(C)[C@H]3CC[C@@H]4[C@H]5[C@H](C(=O)/C=C/c6ccc(C(F)(F)F)cc6)CC[C@]5(CO)CC[C@@]4(C)[C@]3(C)CC[C@@H]12` here?
**A.** 70.1% (inactive)
